TbREL1 inh: TbREL1 inhibition, primary screen | P86926 | TbREL1 RNA ligation, FRET fluorescence | inhibition, % at 9.66 µM | 0.49% of 89,000 active | AID 1117264;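 active = inhibition above the mean inhibition across all screened compounds plus 3 SD, cut at about 11% in these data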;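 also: 0% = plate median of test wells and 100% = NSC42067 control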
Target sequence (P86926 whole entry, looked up): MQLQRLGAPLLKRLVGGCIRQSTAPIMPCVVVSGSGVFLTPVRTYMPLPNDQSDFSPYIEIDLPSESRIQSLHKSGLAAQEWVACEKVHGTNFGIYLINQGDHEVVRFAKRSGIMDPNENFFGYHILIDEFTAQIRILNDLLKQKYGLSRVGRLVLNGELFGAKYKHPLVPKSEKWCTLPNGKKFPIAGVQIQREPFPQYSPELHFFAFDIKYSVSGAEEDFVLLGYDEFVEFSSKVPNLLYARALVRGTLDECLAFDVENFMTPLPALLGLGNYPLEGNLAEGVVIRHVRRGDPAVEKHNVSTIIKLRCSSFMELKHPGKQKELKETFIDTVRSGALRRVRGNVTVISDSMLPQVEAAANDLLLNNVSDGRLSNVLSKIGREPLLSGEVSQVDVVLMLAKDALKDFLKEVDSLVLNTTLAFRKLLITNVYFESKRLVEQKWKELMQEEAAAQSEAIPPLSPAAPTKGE
TbREL1 confirm: TbREL1 inhibition, confirmation | shares compounds with TbREL1 inh | TbREL1 RNA ligation, FRET fluorescence | inhibition, % at 9.66 µM | 37% of 390 active;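 active = mean inhibition across replicates above a set limit taken from the earlier primary screen, cut at about 11% in these data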;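 also: 0% = REL1 with substrate and DMSO and 100% = REL1 plus control inhibitor NSC42067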
* hit, by the source's call. This excerpt belongs to a sample that is enriched for hits.

SMILES	TbREL1 inh	others
c1ccc(-c2csc(=Nc3cccnc3)n2CC2CCCO2)cc1 (stereo not given)	0
N#CCSc1nc2ccccc2o1	5
COC(=O)CC1CCc2cc(C)cc(C(=O)CC(C)C)c2O1 (stereo not given)	-1
CC(C)c1ccc(CNCc2ccccc2)cc1	2
CN(C(=O)c1ccccc1C(=O)OCC(=O)c1ccc(F)c(F)c1)C1CCCCC1	12*	TbREL1 confirm=2
CC(=O)c1ccc2c(c1)C1C=CCC1C(c1ccc(S(=O)(=O)N3CCOCC3)cc1)N2 (stereo not given)	-2
Cc1ccc(OCCN2C(=O)C(=O)c3cc(C)ccc32)cc1	12*	TbREL1 confirm=5
N=c1c2c(ccn1CCCCc1ccccc1)Oc1ccc3ccccc3c1C2c1ccccc1 (stereo not given)	6
O=C(OCc1cn(Cc2ccc(F)cc2)nn1)N1CCCC1	6
O=C(Nc1nccs1)c1ccccn1	15*	TbREL1 confirm=5
CSc1ccccc1NC(=O)CCc1ccccc1	-3
COc1ccc(C(=O)NCCN2C(=O)C3C4C=CC(C4)C3C2=O)cc1OC (stereo not given)	1
CCC[C@H]1[C@@H](NS(=O)(=O)c2ccccc2[N+](=O)[O-])CC[C@@]23CCCN2C(=O)CCC[C@@H]13	-5
CCC[C@H]1[C@@H](OC(=O)NCc2cccc(C(F)(F)F)c2)CC[C@@]23CCCN2C(=O)CCC[C@@H]13	-6
C[C@@H]1CCN(C2CC2)S(=O)(=O)c2ccc(N3CCC[C@@H]3CO)cc2O1	-2
COc1ccc(C)c(NC(=O)[C@@H]2CCCN2S(=O)(=O)c2cccc3cccnc23)c1	-2
O=C(NN=Cc1ccccc1C(F)(F)F)c1cc(-c2ccc(Cl)cc2)n[nH]1	2
CCC[C@H]1[C@@H](OC(=O)NCc2ccc(Cl)c(Cl)c2)CC[C@@]23CCCN2C(=O)CCC[C@@H]13	13*	TbREL1 confirm=0
O=C1/C(=C\c2ccco2)SC(=S)N1c1ccccc1	9
S=C1Nc2ccccc2Sc2ccc(Cl)cc21	1
O=C(NNc1cc(Cl)ccc1Cl)C1CCC1	91*	TbREL1 confirm=1
COC(=O)CN(c1cc(Cl)ccc1OC)S(=O)(=O)c1ccc(C)cc1	3
COc1ccc(C2C(C(=O)NCc3ccccn3)c3cc(OC)c(OC)cc3C(=O)N2C)cc1 (stereo not given)	-1
O=C(Nc1ccc(F)cc1F)C1CCN(c2nnc(-n3cccc3)s2)CC1	0
CCC[C@H]1[C@@H](NC(=O)C2CCCCC2)CC[C@@]23CCCN2C(=O)CCC[C@@H]13	36*	TbREL1 confirm=0
SMILES	TbREL1 inh	others
Cc1ccc(OCCn2c(=O)sc3ccccc32)cc1	3
CCOC(=O)C1CCN(C(=O)CN(c2cc(Cl)ccc2OC)S(=O)(=O)c2ccccc2)CC1	1
Cc1ccc(S(=O)(=O)N2CCCC(C(=O)NCCN3CCC(Cc4ccccc4)CC3)C2)cc1 (stereo not given)	9
Nc1cc2c([N+](=O)[O-])cccc2o1	-3
COc1cccc(C(=O)n2ccc3ccc(-c4ccc5ccn(C(=O)c6cccc(OC)c6)c5c4)cc32)c1	0
COC(=O)c1ccc(Cn2ccc3ccc(-c4ccc5ccn(C(=O)c6ccccc6OC)c5c4)cc32)cc1	1
CC(=O)NCCOc1cccc2ccccc12	4
O=C(NCc1ccccc1)OCCN1CCN(Cc2ccccc2)CCC1=O	-3
Cc1ccccc1CS(=O)(=O)Cc1ccc(C(=O)Nc2c(C)cccc2C)o1	-3
O=S1(=O)c2c(cccc2N2CCC[C@H]2CO)OCCCN1C1CC1	4
CN(C)[C@@H]1CCN(c2cccc3c2S(=O)(=O)N2CC[C@H](C2)O3)C1	-1
CCC1CCc2sc(C(=O)Nc3cc(S(=O)(=O)N4CCOCC4)ccc3OC)cc2C1 (stereo not given)	1
C/C(C=NNC(=O)CSc1nnc(-c2ccc(Cl)cc2)n1-c1ccccc1)=C\c1ccccc1	-2
COc1ccc(-c2c(O)c(C#N)c(-c3ccccc3)n(-c3ccc(OC)cc3)c2=O)cc1	-4
Cn1c(N)c(C(=O)CSc2nnc(-c3c[nH]c4ccccc34)n2C2CC2)c(=O)[nH]c1=O	15*	TbREL1 confirm=7
O=C(NCc1cccs1)C1C2C=CC3(CN(Cc4ccccc4)C(=O)C13)O2 (stereo not given)	2
CC1(C)C=C2C(N(Cc3ccc4c(c3)OCO4)C(=N)N2C(=O)OCc2ccccc2)n2c(=O)n(-c3ccccc3)c(=O)n21 (stereo not given)	3
C=CCn1c(SCC(=O)Nc2ccc(CCCC)cc2)nnc1-c1ccc(Cl)cc1	1
CCOc1ccc(-n2c(SCC(=O)Nc3ccccc3-c3ccccc3)nnc2-c2ccncc2)cc1	0
C[C@H]1[C@H](c2ccccc2)OC(O)([C@H](Cc2ccccc2)NC(=O)OC(C)(C)C)CN1C (stereo not given in full)	0
CCCCCC[N+](C)(C)CC/C=C1/c2ccccc2Sc2ccc(Cl)cc21	14*	TbREL1 confirm=14*
O=C(SCC(O)C(O)CS)c1cccs1 (stereo not given)	18*	TbREL1 confirm=4
COC(=O)C1=C(C)N(Cc2ccccc2)C(=NCc2ccco2)N[C@H]1c1cccc(F)c1	5
Nn1c(SCC(=O)N2CCOCC2)nnc1-c1cc(-c2ccc(F)cc2)n[nH]1	4
COc1ccc(CN2C3=NC(c4ccccc4)CC(=O)N3/C(=C\c3ccccc3)C2c2ccccc2)c(OC)c1 (stereo not given)	-1
SMILES	TbREL1 inh	others
CC1(C)CC(NC(=O)Nc2ccc([N+](=O)[O-])cc2)CC(C)(C)N1	0
COC(=O)c1ccc(N2C(=O)CC(SCC(=O)Nc3ccc(OC)cc3)C2=O)cc1 (stereo not given)	13*	TbREL1 confirm=3
O=C(O)COCC(=O)Nc1ccc(-n2cnnn2)cc1	12*	TbREL1 confirm=7
COc1cc2c(cc1OC)-c1cc(NCc3ccccn3)nc(=O)n1CC2	21*	TbREL1 confirm=23*
COc1cccc2cc(C(=O)N3CCN(c4ccccc4F)CC3)c(=O)oc12	6
Nc1[nH]c(C(=O)c2ccccc2)c(-c2ccc(Br)cc2)c1C(=O)NCCCN1CCOCC1	5
CN(CCc1ccccn1)C(=O)c1ccc(Sc2ccccc2Cl)c([N+](=O)[O-])c1	6
O=C(Nc1cccs1)Nc1c(F)cc(F)cc1Br	0
CCOC(=O)C1CCN(C(=O)C(CCSC)NC(=O)COc2ccccc2)CC1 (stereo not given)	-6
C[C@H]1C(=O)CC[C@@]23CCCN2C(=O)CCC[C@@H]13	5
CCC1CCCCN1S(=O)(=O)c1ccccc1[N+](=O)[O-] (stereo not given)	-2
O=C(Nc1nc(-c2ccco2)c(-c2ccco2)s1)c1cnccn1	20*	TbREL1 confirm=3
CC(Cl)C(=O)N1CCC(C(=O)NC2CCCc3ccccc32)CC1 (stereo not given)	0
COc1cc2c(cc1OC)C(c1ccc(-c3ccc(Cl)c(Cl)c3)o1)=NCC2	14*	TbREL1 confirm=24*
COc1cc(/C=N/O)ccc1OCc1ccc(C(=O)O)cc1	1
COc1ccc(-c2nnc(SCC(=O)N/N=C\C=C/c3ccco3)n2-c2ccc(C)cc2)cc1	-5
C=CCNC(=O)N1CCC(c2nc3ccc(Cl)cc3[nH]2)CC1	6
C=CCNC(=O)CSc1nc2c(c(=O)[nH]1)CCCC2	4
Cc1nc2ccc(C(=O)N3CCN(C(=O)C(Cl)Cl)CC3)cc2n1C1CCCC1	-2
COc1ccc(-c2noc(C3CCCN(C(=O)NC4CCC(C)CC4)C3)n2)cc1 (stereo not given)	-3
COC(=O)[C@]12C[C@H](CC(=O)N3CCSCC3)C(=O)N(Cc3ccc(Cl)cc3Cl)C1=C[C@H](C1CCCC1)O[C@@H]2C	1
COc1ccc(C(=O)CSc2nnc(-c3ccccn3)n2-c2ccccc2)cc1	0
CN1CCc2nc(SCC(=O)Nc3ccc(OC(F)(F)F)cc3)c(C#N)c(-c3cccs3)c2C1	13*	TbREL1 confirm=4
